The supplement of paper PMC5499739
Over roughly 16,000 sequences, “Z-score” has its median near -0.37; the highest 2% begin near 3.2. The full list was thinned out, with the highest values kept by preference.

tested on: RBM10 RRM1-ZnF (GST-tagged construct); test: RNAcompete 7-mer binding Z-score; higher = stronger binding preference
Method in brief: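 A one-sided Z-score for enrichment, taken across the probes containing each heptamer motif, was assigned to every such motif. The RNA came from a designed pool of 241 399 sequences up to 41 nt (1.5 nmol), bound by 20 pmol of GST-tagged RBM10 constructs in 1 ml Hepes pH 7.8 buffer with glutathione Sepharose beads for 30 min at 4°C. Four 2-min washes at 4°C preceded identification of bound RNA by microarray hybridisation.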

Compared with UCAUUAA, GCAUUCG is higher in “RNAcompete 7-mer binding Z-score” value: -0.509 for the first, -0.444 for the second.

First: GGAUAGG
Second: GGGAUUC
The “RNAcompete 7-mer binding Z-score” value of the first is higher: 4.11 for the first, 1.12 for the second.

Compared with AGGAUUG, AGAUAGG is higher in “RNAcompete 7-mer binding Z-score” value: 1.5 for the first, 2.44 for the second.

Going from GGAUAGA to GGGAUAC, the “RNAcompete 7-mer binding Z-score” value falls from 2.61 to 2.5.

Going from GGGAUAA to UGGAUAA, the “RNAcompete 7-mer binding Z-score” value falls from 3.48 to 1.15.

First: GGGAUUG
Second: GUAGUUC
The “RNAcompete 7-mer binding Z-score” value of the first is higher: 3.5 for the first, -0.243 for the second.

First: UGAAUAG
Second: GUCUGAC
The “RNAcompete 7-mer binding Z-score” value of the first is higher: 0.387 for the first, -0.529 for the second.

Compared with CACAACA, UUGGUGG is higher in “RNAcompete 7-mer binding Z-score” value: -0.363 for the first, 2.48 for the second.

Compared with GUGGUGC, CUGGUGG is lower in “RNAcompete 7-mer binding Z-score” value: 1.76 for the first, 1.64 for the second.

Compared with AUGGUGG, GUGGUGG is higher in “RNAcompete 7-mer binding Z-score” value: 3.82 for the first, 3.9 for the second.

First: AUGGUGC
Second: CCCGAGG
The “RNAcompete 7-mer binding Z-score” value of the first is higher: 1.03 for the first, 0.384 for the second.

Going from AUCACAU to CAGCAAC, the “RNAcompete 7-mer binding Z-score” value falls from -0.457 to -0.539.

Compared with CGACGCA, UGGGUCU is higher in “RNAcompete 7-mer binding Z-score” value: -0.36 for the first, 1.12 for the second.

Compared with ACUGCUG, AAGGGCA is higher in “RNAcompete 7-mer binding Z-score” value: -0.675 for the first, 2.78 for the second.

Going from UAGGGUC to GAGGGUU, the “RNAcompete 7-mer binding Z-score” value rises from 1.55 to 3.03.

Compared with AAGGGUC, GAGGGUG is higher in “RNAcompete 7-mer binding Z-score” value: 1.72 for the first, 3.75 for the second.

Going from UAGGGUA to CAGGGUA, the “RNAcompete 7-mer binding Z-score” value falls from 3.47 to 2.99.

First: GAGGGUC
Second: UAGGGUG
The “RNAcompete 7-mer binding Z-score” value of the first is lower: 1.44 for the first, 4.81 for the second.

Going from AAGGGUA to UAGGGCG, the “RNAcompete 7-mer binding Z-score” value falls from 4.59 to 2.22.

Going from UCGGGUA to UGUUUCU, the “RNAcompete 7-mer binding Z-score” value falls from 1.4 to -0.418.

Going from CCUAAGG to AGUCCCA, the “RNAcompete 7-mer binding Z-score” value falls from -0.344 to -0.714.

Going from AUGGUAG to ACGCCAU, the “RNAcompete 7-mer binding Z-score” value falls from 2.74 to -0.665.

First: AAACCUC
Second: UCCCUUU
The “RNAcompete 7-mer binding Z-score” value of the first is higher: -0.802 for the first, -0.912 for the second.

Compared with GCAUUUG, CCGAAGG is higher in “RNAcompete 7-mer binding Z-score” value: -0.477 for the first, 0.179 for the second.

First: GAGGGCA
Second: CAGGGUC
The “RNAcompete 7-mer binding Z-score” value of the first is higher: 2.12 for the first, 1.09 for the second.

First: UCGGGUU
Second: CAGGGUU
The “RNAcompete 7-mer binding Z-score” value of the first is lower: 1.12 for the first, 2.15 for the second.

Compared with AAGGUUU, UAGGGUU is higher in “RNAcompete 7-mer binding Z-score” value: 2.51 for the first, 3.33 for the second.

Compared with AAGGGUU, CAGGGUG is lower in “RNAcompete 7-mer binding Z-score” value: 4.07 for the first, 3.21 for the second.

Compared with AAAGGUU, CAGGGCG is lower in “RNAcompete 7-mer binding Z-score” value: 3.12 for the first, 2.02 for the second.

Compared with CCGGGUA, GAGGGUA is higher in “RNAcompete 7-mer binding Z-score” value: 0.625 for the first, 3.95 for the second.

First: GCCGCGA
Second: AACGUCA
The “RNAcompete 7-mer binding Z-score” value of the first is higher: -0.422 for the first, -0.574 for the second.

First: AGCUAUG
Second: GUUCGCA
The “RNAcompete 7-mer binding Z-score” value of the first is higher: -0.168 for the first, -0.652 for the second.

First: CCCUUAU
Second: AGCUGUU
The “RNAcompete 7-mer binding Z-score” value of the first is lower: -0.831 for the first, -0.737 for the second.

First: UAUACGU
Second: AAGGUGU
The “RNAcompete 7-mer binding Z-score” value of the first is lower: -0.357 for the first, 2.55 for the second.

Compared with GAGGUGG, GAGGUGU is lower in “RNAcompete 7-mer binding Z-score” value: 3.35 for the first, 2.37 for the second.

First: AAGGUGA
Second: AAGGUGC
The “RNAcompete 7-mer binding Z-score” value of the first is higher: 3.66 for the first, 2.39 for the second.

First: AAGGUAG
Second: CAGGUAG
The “RNAcompete 7-mer binding Z-score” value of the first is higher: 3.69 for the first, 2.32 for the second.

First: GAGGUGA
Second: CAGGUGA
The “RNAcompete 7-mer binding Z-score” value of the first is higher: 2.56 for the first, 1.49 for the second.

First: AAGGUGG
Second: AAGGUAA
The “RNAcompete 7-mer binding Z-score” value of the first is higher: 4.39 for the first, 2.97 for the second.

First: GAGGUGC
Second: CGUUACU
The “RNAcompete 7-mer binding Z-score” value of the first is higher: 1.81 for the first, -0.558 for the second.

First: AGUAUUC
Second: AAACCAA
The “RNAcompete 7-mer binding Z-score” value of the first is higher: -0.493 for the first, -0.548 for the second.

Going from CAGCGUC to AGGAAUA, the “RNAcompete 7-mer binding Z-score” value rises from -0.623 to 0.881.

Compared with ACUACUA, CCCUGUG is higher in “RNAcompete 7-mer binding Z-score” value: -0.402 for the first, -0.327 for the second.

Going from GACUCUA to GUAUGUG, the “RNAcompete 7-mer binding Z-score” value rises from -0.642 to 1.07.

First: CACUCGC
Second: AUGCGAG
The “RNAcompete 7-mer binding Z-score” value of the first is lower: -0.604 for the first, 0.569 for the second.

Going from CAGGUUG to UAGGUUG, the “RNAcompete 7-mer binding Z-score” value rises from 2.04 to 2.09.

Compared with AAGGUUG, AGAGCGC is lower in “RNAcompete 7-mer binding Z-score” value: 3.49 for the first, -0.568 for the second.

Going from GCACACU to GCGUGGG, the “RNAcompete 7-mer binding Z-score” value rises from -0.295 to 3.53.

Compared with GGGUGGU, UGGUGGU is lower in “RNAcompete 7-mer binding Z-score” value: 4.8 for the first, 2.8 for the second.

Going from CGGUGGU to UGGUGGC, the “RNAcompete 7-mer binding Z-score” value rises from 1.64 to 1.8.

Compared with GGGUGGC, UGGUGGA is lower in “RNAcompete 7-mer binding Z-score” value: 2.89 for the first, 2.86 for the second.

First: ACGUGGG
Second: GGGUGGG
The “RNAcompete 7-mer binding Z-score” value of the first is lower: 2.43 for the first, 4.82 for the second.

Compared with UCGUGGG, GGGUGCG is higher in “RNAcompete 7-mer binding Z-score” value: 2.53 for the first, 2.96 for the second.

Going from UGGUGGG to AACAGAA, the “RNAcompete 7-mer binding Z-score” value falls from 4.74 to -0.0447.

Going from UUUGCGU to AUGUGGA, the “RNAcompete 7-mer binding Z-score” value rises from -0.642 to 2.27.

Compared with UUUGACC, UCUGCAG is higher in “RNAcompete 7-mer binding Z-score” value: -0.88 for the first, -0.629 for the second.

Compared with AAGCUGG, AGGUGGG is higher in “RNAcompete 7-mer binding Z-score” value: 0.904 for the first, 3.76 for the second.

First: CGGUGGA
Second: AGGUGGU
The “RNAcompete 7-mer binding Z-score” value of the first is higher: 2.43 for the first, 2.18 for the second.

Going from AGGUGGA to CGGUGGG, the “RNAcompete 7-mer binding Z-score” value rises from 3.15 to 3.2.

Compared with GGGUGGA, UAUAUAA is lower in “RNAcompete 7-mer binding Z-score” value: 4.53 for the first, -0.519 for the second.

Going from GGGACGG to GAACGGC, the “RNAcompete 7-mer binding Z-score” value falls from 3.45 to 0.693.

First: UGGACGG
Second: CGAACGG
The “RNAcompete 7-mer binding Z-score” value of the first is higher: 3.09 for the first, 1.21 for the second.

Going from CGGACGG to GAACGGU, the “RNAcompete 7-mer binding Z-score” value rises from 1.32 to 1.64.

Compared with GGAACGG, GGACGGG is higher in “RNAcompete 7-mer binding Z-score” value: 4.07 for the first, 4.52 for the second.

First: CGACGGG
Second: GAACGGG
The “RNAcompete 7-mer binding Z-score” value of the first is lower: 1.62 for the first, 4.25 for the second.

Going from GGACGGC to AGAACGG, the “RNAcompete 7-mer binding Z-score” value rises from 1.19 to 1.53.

Compared with AUAGGCA, UGGGCCU is lower in “RNAcompete 7-mer binding Z-score” value: 0.686 for the first, 0.335 for the second.

Going from CUUACCC to CUAUUGC, the “RNAcompete 7-mer binding Z-score” value rises from -0.792 to -0.714.

Compared with AGAUGGU, GGAUGGC is higher in “RNAcompete 7-mer binding Z-score” value: 1.71 for the first, 2.58 for the second.

Compared with GGAUGGU, UGAUGGU is lower in “RNAcompete 7-mer binding Z-score” value: 3.9 for the first, 1.87 for the second.

Going from AGAUGGA to GGAUGGA, the “RNAcompete 7-mer binding Z-score” value rises from 2.97 to 4.23.

Going from UCUGUGA to AAGGGAU, the “RNAcompete 7-mer binding Z-score” value rises from -0.581 to 3.65.

First: CAGGGAU
Second: ACGGGAA
The “RNAcompete 7-mer binding Z-score” value of the first is lower: 2.36 for the first, 3.12 for the second.

First: GGGGAAA
Second: AGGGAAA
The “RNAcompete 7-mer binding Z-score” value of the first is lower: 3.19 for the first, 4.7 for the second.

Compared with CAGGGAA, CGGGAAA is lower in “RNAcompete 7-mer binding Z-score” value: 2.96 for the first, 2.41 for the second.

Compared with AAGGGAA, GAGGGAU is lower in “RNAcompete 7-mer binding Z-score” value: 4.37 for the first, 3.16 for the second.

Going from CGGGAAG to AGGGAAC, the “RNAcompete 7-mer binding Z-score” value rises from 2.18 to 2.57.

Going from AGGGAAG to CUGUACU, the “RNAcompete 7-mer binding Z-score” value falls from 4.53 to -0.743.

Compared with AACCCCA, AAGAGCG is higher in “RNAcompete 7-mer binding Z-score” value: -0.483 for the first, 0.836 for the second.

Going from UUUUUAA to ACUCUCG, the “RNAcompete 7-mer binding Z-score” value falls from -0.652 to -0.785.

Going from AAGGGAG to AGGGGAA, the “RNAcompete 7-mer binding Z-score” value falls from 3.99 to 3.57.

Compared with UGGGAAA, GAGGGAG is higher in “RNAcompete 7-mer binding Z-score” value: 2.58 for the first, 3.2 for the second.

Compared with UGGGAAU, AAGGGCG is higher in “RNAcompete 7-mer binding Z-score” value: 2.53 for the first, 3 for the second.

First: CAGGGAG
Second: UAGGGAG
The “RNAcompete 7-mer binding Z-score” value of the first is lower: 2.8 for the first, 3.25 for the second.

First: AAGGGAC
Second: GGGGGAA
The “RNAcompete 7-mer binding Z-score” value of the first is higher: 3.18 for the first, 3.15 for the second.

Going from UGGGAAG to AGAUAGU, the “RNAcompete 7-mer binding Z-score” value falls from 4.03 to 0.0853.

Compared with UAGCGAU, ACGUCAU is lower in “RNAcompete 7-mer binding Z-score” value: -0.194 for the first, -0.513 for the second.

Going from UAUCGAU to UGUCCAC, the “RNAcompete 7-mer binding Z-score” value falls from -0.513 to -0.558.

First: CGACCGA
Second: GUCCGGA
The “RNAcompete 7-mer binding Z-score” value of the first is lower: -0.519 for the first, 0.0625 for the second.

Going from CAGUAUU to CCUGCGG, the “RNAcompete 7-mer binding Z-score” value rises from -0.646 to 0.27.

Going from GGAGGUG to GGAGGUA, the “RNAcompete 7-mer binding Z-score” value falls from 3.72 to 3.28.

Compared with UGAGGUA, CGAGGUA is lower in “RNAcompete 7-mer binding Z-score” value: 1.97 for the first, 1.57 for the second.

Going from AGAGGUG to GGAGGUU, the “RNAcompete 7-mer binding Z-score” value rises from 2.04 to 2.51.

With GGAGCGC the “RNAcompete 7-mer binding Z-score” value was 1.27.
